# Screening data as filed in PubChem.
# Most compounds without a hit are left out; they make up all but 1.1% or so of the library.
# HTR5A inv ag – inverse agonist of human HTR5A in OPRM1-OPRD1 counter-screen; AID 504634; 340,000 tested, 0.083% active; P47898; HTR5A cell line, luminescence, inverse agonism; inhibition, % at 9.3 µM; in the data active = inhibition mostly above about 23%, no sharp cut-off; inactive = mostly below about 18%
# OPRM1-OPRD1 inv – mu-delta opioid heterodimer inverse agonism | AID 504357 | 340,000 tested, 0.21% active | inhibition, % at 9.3 µM | cell-based MOR-DOR heterodimer luminescence | P35372+P41143; in the data active = inhibition above about 22%, passing the limit was not always enough
# Target sequence (P35372 whole entry, looked up): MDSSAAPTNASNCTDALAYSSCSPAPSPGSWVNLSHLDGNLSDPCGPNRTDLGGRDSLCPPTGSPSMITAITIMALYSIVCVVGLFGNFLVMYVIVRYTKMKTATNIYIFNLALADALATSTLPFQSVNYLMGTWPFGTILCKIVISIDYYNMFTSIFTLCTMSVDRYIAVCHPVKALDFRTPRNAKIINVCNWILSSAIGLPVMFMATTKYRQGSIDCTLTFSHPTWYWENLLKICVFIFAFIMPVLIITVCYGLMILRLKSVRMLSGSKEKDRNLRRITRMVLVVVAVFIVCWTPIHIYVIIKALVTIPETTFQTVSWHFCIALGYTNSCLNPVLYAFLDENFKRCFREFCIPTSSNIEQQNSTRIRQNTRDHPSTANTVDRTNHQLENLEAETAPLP
# Target sequence (P41143 whole entry, looked up): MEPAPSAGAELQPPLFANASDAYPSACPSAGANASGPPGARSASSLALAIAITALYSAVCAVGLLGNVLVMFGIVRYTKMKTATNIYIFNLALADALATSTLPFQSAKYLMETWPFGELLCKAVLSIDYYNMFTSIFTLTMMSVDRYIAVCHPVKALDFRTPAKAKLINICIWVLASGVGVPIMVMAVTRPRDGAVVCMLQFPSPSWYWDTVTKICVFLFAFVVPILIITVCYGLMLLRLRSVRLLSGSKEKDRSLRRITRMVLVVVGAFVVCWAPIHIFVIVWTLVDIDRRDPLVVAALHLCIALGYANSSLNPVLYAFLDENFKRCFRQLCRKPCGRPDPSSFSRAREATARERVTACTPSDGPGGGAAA
# MOR-DOR ag – OPRM1-OPRD1 heterodimerization agonism; activation, % at 9.3 µM; cells, luminescence; AID 504326; P35372+P41143; 340,000 tested, 0.3% active; in the data active = activation above about 18%
# HTR5A ag – HTR5A agonism, opioid heterodimer counter-screen. P47898. 340,000 tested, 0.61% active. activation, % at 9.3 µM. HTR5A agonist assay, luminescence, cell-based. AID 504692; in the data active = activation mostly above about 9.5%, no sharp cut-off; inactive = mostly below about 7.6%
# Numbers stand for hits; - = inactive.
SMILES,HTR5A inv ag,OPRM1-OPRD1 inv,MOR-DOR ag,HTR5A ag
CCc1sc(C(=O)NCCCn2ccnc2)cc1Br,-,-,-,10.0
O[C@@H](c1cc(C(F)(F)F)nc2c(C(F)(F)F)cccc12)[C@H]1CCCCN1,-,-,20.6,-
O=C(CNC(=O)C1CCCCC1)OCC(=O)c1ccc(F)cc1,-,-,-,-
O=C1Nc2ccccc2S/C1=C/Nc1cccc(Cl)c1,-,-,23,14
CC(C)CN(CC(C)C)c1nn[nH]n1,-,-,-,-
O=C(CSc1nc2c([nH]c3ccccc32)c(=O)n1-c1ccccc1F)NCC1CCCO1 (stereo not given),59.8,62.9,-,-
CN(C)CCNC(=O)c1cc2c(s1)-c1ccc(Cl)cc1SC2,-,-,38.5,51.5
CCOc1ccc(N(CC(=O)NCc2ccc(F)cc2)C(=O)CCC(=O)Nc2nccs2)cc1,-,-,-,12.7
CN1CCN(C(=O)c2cc(COc3ccccc3)on2)[C@@H](c2ccccc2)C1,-,-,-,9.5
CCN(CC)c1ccc(NC(=O)Nc2cccc(C(C)=O)c2)cc1,-,-,-,13
CCOCc1nnc(NC(=O)c2cc(OC)c(OC)cc2[N+](=O)[O-])s1,-,-,-,12
COc1cccc(NC(=O)CSc2nnc(-c3cccs3)n2C)c1,-,-,-,10.3
O=C(CNCc1ccc(Cl)cc1)Nc1cc(S(=O)(=O)N2CCCC2)ccc1Cl,-,-,-,-
CN1CCC(=NNc2ccc(S(=O)(=O)N3CCOCC3)cc2[N+](=O)[O-])CC1,-,-,-,-
O=C(COc1ccccc1)N/N=C/c1ccc(O[C@@H]2O[C@H](CO)[C@@H](O)[C@H](O)[C@H]2O)cc1,-,-,-,12.9
CCS(=O)(=O)C1=NN2C(=N)/C(=C\c3ccc(SCc4ccco4)o3)C(=O)N=C2S1,-,-,-,12.6
Cc1ccc(-n2[nH]c(C)c(C=Nc3ccc4[nH]c(=O)[nH]c4c3)c2=O)cc1C,-,-,24.9,22.2
Fc1ccc(/C=C2\CCCC3=C2Nc2ncnn2C3c2ccc(F)cc2)cc1 (stereo not given),-,-,-,10.5
O=C(NNC(=S)NC(=O)c1ccc(F)cc1)c1ccncc1,-,-,-,-
CC(=O)N/C(=C\c1ccccc1)C(=O)OCc1cccc(S(=O)(=O)N(C)C)c1,-,-,-,9.4
COc1ccc(C)cc1NC(=O)C1CCN(S(C)(=O)=O)CC1,-,-,-,-
C/C(=N/N=C/c1ccccc1O)c1ccccc1O,-,-,-,10.3
CN(CCO)c1cc(N(C)CCO)c([N+](=O)[O-])cc1[N+](=O)[O-],-,-,-,12
CCN(CC)c1ccc2cc(-c3nc4ccccc4[nH]3)c(=O)oc2c1,-,-,-,-
Cn1cccc1Cc1nnc(SCC(=O)NC2CCCC2)n1-c1ccc(F)cc1,-,-,-,-
SMILES,HTR5A inv ag,OPRM1-OPRD1 inv,MOR-DOR ag,HTR5A ag
Cc1cnc(C(=O)OCC(=O)N2c3ccccc3CC2C)cn1 (stereo not given),-,-,-,-
COc1ccc(C(=O)SC2=NCCS2)cc1,-,-,-,11.5
O=C(CCC(=O)c1cccs1)OCC(=O)c1ccc(F)cc1,-,-,-,-
c1cc2c(cc1C1CCCCC1)c1c3n2CCCNC3CCC1 (stereo not given),-,-,-,-
C[C@H](CO)N1C[C@H](C)[C@@H](CN(C)C(=O)Nc2ccc3c(c2)OCO3)Oc2c(NS(=O)(=O)c3ccc(F)cc3)cccc2C1=O,-,-,-,-
Cc1c(N=C/C=C/c2ccccc2)c(=O)n(-c2ccccc2)n1C,-,-,-,-
COC(=O)CN(C)C(=O)CC1C(=O)NCCN1CC(C)(C)C (stereo not given),-,-,-,13.5
CC(=O)Nc1ccc(/C=N/NC(=O)CNS(=O)(=O)c2ccccc2)cc1,-,-,-,-
C=CCOc1ccccc1CN(C(=O)CCl)c1ccc2c(c1)OCO2,-,-,45,53
Cc1cc(S(=O)(=O)NCc2ccc3c(c2)OCO3)ccc1F,-,-,-,-
COc1cc(Cn2nnc3ccccc32)cc(Br)c1O,-,-,-,-
COc1ccc(CCNS(=O)(=O)c2ccc3c(c2)NC(=O)CS3)cc1OC,-,-,-,11.1
O=C(CCl)N=c1sccn1Cc1ccc(Cl)cc1Cl,-,-,77.1,53.2
COCCNc1nc(N)c([N+](=O)[O-])c(NCc2ccccc2)n1,-,-,-,-
O=C(c1ccc2c(=O)n(Cc3ccc(Cl)cc3)c(=S)[nH]c2c1)N1CCCC1,-,-,-,-
Cc1ccc2nc(N(CCCN(C)C)C(=O)c3ccc(S(=O)(=O)N4CCOCC4)cc3)sc2c1,-,-,-,-
O=C(CNS(=O)(=O)c1ccccc1)N1CCCC1,-,-,-,-
O=C1C2=C(c3ccccc31)[N+](=O)[C@@H]1CCCC[C@@H]1N2[O-],-,46,-,-
COc1ccc(C)cc1NC(=O)NNC(=O)C1CCC(C(C)(C)C)CC1 (stereo not given),-,-,-,13.1
N#CNc1nc(O)cc(=O)[nH]1,-,-,-,-
CCOC(=O)N1CCN(C(=O)Cn2nc(C)n3nc(-c4ccccc4)cc3c2=O)CC1,-,-,-,-
CCn1c(C)nc2cc(C(=O)N/N=C(\C)c3ccccc3O)ccc21,-,-,-,10
CN1CCN(S(=O)(=O)c2ccc(NC(=O)c3ccccc3F)cc2)CC1,-,-,-,8.6
O=C(Nc1c(C(=O)O)[nH]c2ccc(F)cc12)c1cccc(C(F)(F)F)c1,-,-,-,11.9
CC(C)C(=O)NCCc1nc2ccccc2n1CCCOc1ccc(Cl)cc1,-,-,-,-
SMILES,HTR5A inv ag,OPRM1-OPRD1 inv,MOR-DOR ag,HTR5A ag
CC[C@@H](C(=O)[C@@H](C)[C@@H](O)[C@H](C)[C@@H]1O[C@@H]([C@@H](CC)C(=O)O)CC[C@@H]1C)[C@H]1O[C@]2(C=C[C@@H](O)[C@]3(CC[C@@](C)([C@H]4CC[C@](O)(CC)[C@H](C)O4)O3)O2)[C@H](C)C[C@@H]1C,-,-,104.1,39.6
CCc1ccc(NC(=O)CSc2nnnn2C)cc1,-,-,-,-
COC(=O)c1ccc(CN(c2ccc(C(=O)O)c(O)c2)S(=O)(=O)c2ccc(Cl)c([N+](=O)[O-])c2)cc1,-,-,-,-
CNCCCCOc1ccccc1-c1ccccc1,-,-,-,9.9
Cc1cc(C)c2sc(N(CCCN(C)C)C(=O)c3ccc(S(=O)(=O)N4CCc5ccccc5C4)cc3)nc2c1,-,-,28.8,32.7
Cc1ccc(NC2=Nc3ccccc3CC2)cc1,-,-,-,-
COc1cccc(OC)c1C(=O)N1CCNCC1,-,-,-,-
O=C(CCCN1C(=O)C2CC=CCC2C1=O)Nc1cccc(F)c1 (stereo not given),-,-,-,-
